{"source": "PubChem BioAssay (EPA / NIEHS)", "note": "The source made the active and inactive calls. How the source made its calls: active means hit-call score of the fitted dose curve at least 0.9, where 1 is the maximum; inactive means score below 0.9.", "data": [{"experiment": "APR_HepG2_P-H2AX_72hr: Apredica 72-hour HepG2 Assay for H2AX Phosphorylation (AID 2282916)", "conditions": "imaging, actives raise or lower the signal", "procedure": "APR_HepG2_72hr is a cell-based, multiplexed-readout assay that uses HepG2, a human liver cell line, with measurements taken at 72 hours after chemical dosing in a 384-well plate.APR_HepG2_P-H2AX_72hr is one of 10 assay component(s) measured or calculated from the APR_HepG2_72hr assay. It is designed to make measurements of dna content, a form of viability reporter, as detected with fluorescence intensity signals by HCS Fluorescent Imaging technology.Data from the assay component APR_HepG2_P-H2AX_72hr was analyzed into 1 assay endpoint. This assay endpoint, APR_HepG2_P-H2AX_72hr, was analyzed with bidirectional fitting relative to DMSO as the negative control and baseline of activity. Using a type of viability reporter, measures of protein for gain or loss-of-signal activity can be used to understand the signaling at the pathway-level as they relate to the gene . Furthermore, this assay endpoint can be referred to as a primary readout, because this assay has produced multiple assay endpoints where this one serves a signaling function. To generalize the intended target to other relatable targets, this assay endpoint is annotated to the dna binding intended target family, where the subfamily is cellular response to DNA damage stimulus.\nCells were treated with dimethyl sulfoxide (DMSO) as a solvent control at a final concentration of 0.5% v/v or with compounds in DMSO with a resulting final DMSO concentration of 0.5% v/v. Compound treatment was done at concentrations of 0.39, 0.78, 1.56, 3.12, 6.24, 12.5, 25, 50, 100, and 200 uM in duplicate on each plate. Cells were treated with compounds for 1, 24, or 72 hr. Carbonyl […] m-chloro-phenylhydrazone (CCCP) and taxol were used as positive controls for mitochondrial function and cytoskeletal stability, respectively; DMSO served as the negative control for this experiment. Cells were fixed by the direct addition of 50 uL formaldehyde in Hank's Balanced Salt Solution (HBSS) to a final concentration of 3.7%. After incubation in the fixation medium for 30 min at room temperature (293-298 K), cells were rinsed twice with HBSS and treated with cell permeabilization buffer (16 uL of 0.5% Triton X-100) for 10 min at room temperature (293-298 K) before labeling. For mitochondrial membrane potential and mitochondrial measurements, pre-fixed cells were incubated with 50 uL of MitoTracker Red CMXRos (Invitrogen) at a concentration of 250 nM for 30 min before fixation. In the remaining cases, post-fixed cells were labeled by incubation with a multiplexed mixture of primary antibodies in HBSS for 60 min at room temperature (293-298 K) to detect immunoreactivity of c-Jun (1:500), phospho-histone H3 (1:100), phospho-histone H2A.x (1:200), p53 (1:400), alpha-tubulin (1:200) and Hoechst 33342 (2 ug/mL). Cells were labeled for multiplexed imaging on two separate plates: a) Hoechst 33342, MitoTracker Red, phospho-histone H3, and alpha-tubulin, and b) Hoechst 33342, phospho-histone H2A.x, and c-Jun. A final rinse with HBSS (50 uL) was performed before analysis. The primary and secondary antibodies for the proteins were phospho-histone H3 (rabbit anti-phospho-histone H3 and FITC-donkey anti-rabbit IgG), phospho-histone H2A.x (mouse anti-phospho-histone H2A.x and FITC-donkey anti-mouse IgG), c-Jun (rabbit anti-phospho-c-Jun and Cy3-donkey anti-rabbit IgG), p53 (sheep anti-p53 and Cy5-donkey anti-sheep IgG), alpha-tubulin (mouse anti-alpha-tubulin and Cy5-donkey anti-mouse IgG). These antibodies are available as the CellCiphr HepG2 assay kit (Millipore).Digital images of each well were captured using a Cellomics ArrayScan VTI (Thermo Scientific Cellomics) (0.8 NA objective, 0.63x optical coupler, and XF-93 filter set) at 20x magnification. The images were acquired using the autofocus feature of the ArrayScan instrument, which entails the following steps. First, the camera focuses on channel 1 (Hoechst 33342), where nuclei are identified. Second, a Z offset of 1 um is used for capturing mitochondria (MitoTracker Red). […]", "values": [{"smiles": "O=C(Nc1ccc(Cl)cc1)Nc1ccc(Cl)c(Cl)c1", "AC50": "6.38 µM (active)"}, {"smiles": "O=c1ccc2ccccc2o1", "outcome": "inactive"}, {"smiles": "CCCCCc1ccc(N)cc1", "outcome": "inactive"}, {"smiles": "CCCCCCCCCCCO", "outcome": "inactive"}, {"smiles": "NC(=O)c1nc(-c2cccc(-c3cc(F)ccc3OCC(F)(F)C(F)(F)F)c2)n[nH]1", "AC50": "111 µM (active)"}, {"smiles": "Cc1cn([C@H]2C[C@H](N=[N+]=[N-])[C@@H](CO)O2)c(=O)[nH]c1=O", "outcome": "inactive"}, {"smiles": "Oc1ccccc1", "outcome": "inactive"}, {"smiles": "CN(C[C@@H](CC[N+]12CCC(C3CCCCC3)(CC1)CC2)c1ccc(Cl)c(Cl)c1)C(=O)c1cc(C(F)(F)F)cc(C(F)(F)F)c1", "AC50": "31.8 µM (active)"}, {"smiles": "O=C(O)c1ccccc1C(=O)OCc1ccccc1", "outcome": "inactive"}, {"smiles": "CN1C(=O)CC[C@H]1c1cccnc1", "outcome": "inactive"}, {"smiles": "COc1cccc([C@H](O)C2CCN(CCc3ccc(F)cc3)CC2)c1OC", "outcome": "inactive"}, {"smiles": "CCN(CC)C(=O)c1cc(S(=O)(=O)Cc2ccccc2)c(N2CCC(c3ccccc3)CC2)cc1N(CC)CCN(C)C", "AC50": "0.876 µM (active)"}, {"smiles": "Cc1c2ccccc2c(C)c2c1ccc1ccccc12", "AC50": "21.5 µM (active)"}, {"smiles": "CN(C)c1ccc(C(=C2C=CC(=[N+](C)C)C=C2)c2ccc(N(C)C)cc2)cc1", "AC50": "4.24 µM (active)"}, {"smiles": "Cc1cccc2ccccc12", "outcome": "inactive"}, {"smiles": "COc1cc(C(=O)NC2CCN(C)CC2)ccc1Nc1ncc2c(n1)N(C1CCCC1)CC(F)(F)C(=O)N2C", "outcome": "inactive"}, {"smiles": "O=C1CCC(C2CCCCC2)CC1", "outcome": "inactive"}, {"smiles": "OC12N=C(c3ccccc3)SC1Cc1cc(Cl)ccc12", "note": "(stereo not given)", "AC50": "52.1 µM (active)"}, {"smiles": "CC(C)(C)c1csc(-c2cc3cc(OCc4ccccc4CC(=O)O)ccc3o2)n1", "outcome": "inactive"}, {"smiles": "O=C1c2ccccc2C(=O)N1CCc1noc(-c2ccc(CN3CCCCCC3)s2)n1", "outcome": "inactive"}, {"smiles": "Cc1occc1C(=O)Nc1ccc(C(=O)N2CCC(F)(F)/C(=C\\C(=O)N3CCC(N4CCCCC4)CC3)c3ccccc32)cc1", "outcome": "inactive"}, {"smiles": "CCCC(=O)OCCC(C)C", "outcome": "inactive"}, {"smiles": "O=C(O)Cc1cc(I)c(Oc2ccc(O)c(I)c2)c(I)c1", "outcome": "inactive"}, {"smiles": "CCCCCCCC[Si](OCC)(OCC)OCC", "AC50": "19.8 µM (active)"}, {"smiles": "CCN(Cc1cccnc1)C(=O)c1cccc(Cl)c1[C@]1(C)C(=O)N(Cc2ccc(OC)cc2OC)c2ccc(Cl)cc21", "AC50": "20.3 µM (active)"}, {"smiles": "CC(C)(C)c1cc(/C=C2\\SC(N)=NC2=O)cc(C(C)(C)C)c1O", "AC50": "41.6 µM (active)"}, {"smiles": "C[C@]12CC[C@@H]3c4ccc(O)cc4CC[C@H]3[C@@H]1CC[C@H]2O", "outcome": "inactive"}, {"smiles": "OCCO", "outcome": "inactive"}, {"smiles": "CCO[Si](CCCNC(N)=O)(OCC)OCC", "outcome": "inactive"}, {"smiles": "CC(C)(O)c1ccc(CNC(=O)c2cccnc2Oc2ccc3nonc3c2)cc1", "outcome": "inactive"}, {"smiles": "CC1=CC(=O)/C(=C(/C)O)C(=O)O1", "outcome": "inactive"}, {"smiles": "CCOC(=O)O[C@H](C)OC(=O)c1ccc2c(c1)cc(C(=O)NC1CCN(C(C)C)CC1)n2Cc1cc(-c2ccc(Cl)s2)on1", "outcome": "inactive"}, {"smiles": "CC(O)CC(C)(C)O", "note": "(stereo not given)", "outcome": "inactive"}, {"smiles": "Clc1cc(Cl)c2c(c1)N=C1CCCCCN1C2", "outcome": "inactive"}, {"smiles": "CCCOC(=O)c1cc(O)c(O)c(O)c1", "outcome": "inactive"}, {"smiles": "c1ccc2ccccc2c1", "outcome": "inactive"}, {"smiles": "O=c1c(-c2ccc(O)cc2)coc2cc(O)cc(O)c12", "outcome": "inactive"}, {"smiles": "CC(C)(c1cc(Br)c(O)c(Br)c1)c1cc(Br)c(O)c(Br)c1", "AC50": "63.3 µM (active)"}, {"smiles": "Cc1ccc(C(C)C)cc1", "outcome": "inactive"}, {"smiles": "c1ccc(C[n+]2cccc3ccccc32)cc1", "AC50": "20.6 µM (active)"}]}]}
